38 molecules from the supplement of paper PMC11624193, “Coupling cellular drug-target engagement to downstream pharmacology with CeTEAM” (Nature Communications, 2024) can be followed below.

SMILES strings stand for the structures. Counter-ions that a name gives are not always drawn. Unmarked numbers belong to inactive results.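 Rule for the calls: active = log2 fold change beyond 2 SD from the library mean after excluding viability outliers; inactive = within 2 SD.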

The target of this experiment is PARP1 L713F-nLuc biosensor (HCT116) (UniProt P09874). Briefly: PARP1 L713F-nLuc/akaLuc ratio relative to DMSO control (biosensor stabilization) (fold change); higher = more PARP1 biosensor stabilization (target engagement / stabilizer), active = hit call of the paper. The conditions noted are these: stock concentration (mM; final µM = stock mM x 1): 10; 24 h.
Sequence of PARP1 L713F-nLuc biosensor (HCT116) (P09874 whole entry L713F, looked up): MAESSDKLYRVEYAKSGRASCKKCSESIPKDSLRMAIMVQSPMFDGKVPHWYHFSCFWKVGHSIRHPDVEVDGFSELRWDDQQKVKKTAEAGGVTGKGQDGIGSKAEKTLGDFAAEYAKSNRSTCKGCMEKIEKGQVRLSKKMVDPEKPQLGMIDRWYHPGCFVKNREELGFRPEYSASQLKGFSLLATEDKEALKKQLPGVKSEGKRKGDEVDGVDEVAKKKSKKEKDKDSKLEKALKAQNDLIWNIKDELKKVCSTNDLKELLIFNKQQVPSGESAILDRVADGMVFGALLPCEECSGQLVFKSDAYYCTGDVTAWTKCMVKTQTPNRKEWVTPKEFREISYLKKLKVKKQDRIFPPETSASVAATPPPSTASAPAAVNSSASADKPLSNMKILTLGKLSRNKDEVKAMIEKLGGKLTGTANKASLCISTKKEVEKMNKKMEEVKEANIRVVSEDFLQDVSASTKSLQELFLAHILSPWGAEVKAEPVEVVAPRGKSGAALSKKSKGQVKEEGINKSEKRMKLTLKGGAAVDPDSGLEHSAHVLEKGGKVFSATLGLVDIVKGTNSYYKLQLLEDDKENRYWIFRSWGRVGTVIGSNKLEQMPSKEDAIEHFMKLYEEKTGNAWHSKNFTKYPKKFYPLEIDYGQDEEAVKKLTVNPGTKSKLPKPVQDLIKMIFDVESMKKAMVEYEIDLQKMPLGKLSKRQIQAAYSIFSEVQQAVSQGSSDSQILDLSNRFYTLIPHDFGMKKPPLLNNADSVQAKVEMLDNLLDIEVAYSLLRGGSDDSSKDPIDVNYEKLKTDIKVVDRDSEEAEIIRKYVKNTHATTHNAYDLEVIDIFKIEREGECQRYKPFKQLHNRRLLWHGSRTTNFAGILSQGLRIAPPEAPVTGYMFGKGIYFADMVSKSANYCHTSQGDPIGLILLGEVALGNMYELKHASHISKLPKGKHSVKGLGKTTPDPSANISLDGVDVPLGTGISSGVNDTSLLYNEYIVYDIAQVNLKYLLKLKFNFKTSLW
Regarding `C/C(=N\NC(=O)c1cccc(S(=O)(=O)N2CCN(C)CC2)c1)c1cc(Cl)ccc1O` [Seclidemstat], the “PARP1 L713F-nLuc/akaLuc ratio” value was 0.552.

On to `O=C(c1cc(Cc2n[nH]c(=O)c3ccccc23)ccc1F)N1CCn2nc(C(F)(F)F)nc2C1` [Fluzoparib], for which the “PARP1 L713F-nLuc/akaLuc ratio” value is 3.72 (active).

With `Nc1nc(OCc2cc(Br)cs2)c2[nH]cnc2n1` [Lomeguatrib], the “PARP1 L713F-nLuc/akaLuc ratio” value is 1.01.

`O=C(O)CC[C@H]1CC[C@@](c2cc(F)ccc2F)(S(=O)(=O)c2ccc(Cl)cc2)CC1`: the “PARP1 L713F-nLuc/akaLuc ratio” value was 0.688.

On to `Cc1nc(NC(=O)N2CCC[C@H]2C(N)=O)sc1-c1ccnc(C(C)(C)C(F)(F)F)c1` [Alpelisib (BYL719)], for which the “PARP1 L713F-nLuc/akaLuc ratio” value was 0.761.

Consider `CCN(C(=O)CO)[C@H]1CN(/C(=N\C#N)Nc2cccc(OC(F)F)c2)N=C1c1ccc(Cl)c(Cl)c1`, for which the “PARP1 L713F-nLuc/akaLuc ratio” value is 1.37.

Turning to `CCOC(=O)c1cnc(NC2(c3ccccc3)CC2)nc1`, the “PARP1 L713F-nLuc/akaLuc ratio” value is 0.982.

For `COc1cc(OC)cc(-c2noc(N3CCN(C)C4(CCN(c5ccnc(C)c5)CC4)C3)n2)c1`, the “PARP1 L713F-nLuc/akaLuc ratio” value is 0.971.

As to `CCS(=O)(=O)N1CC(CC#N)(n2cc(-c3ncnc4[nH]ccc34)cn2)C1`, the “PARP1 L713F-nLuc/akaLuc ratio” value is 0.444.

For `CCS(=O)(=O)N1CCN(c2ccc(Nc3ncc(C(N)=O)c(NC4CC4)n3)cc2)CC1` [Cerdulatinib], the “PARP1 L713F-nLuc/akaLuc ratio” value was 1.82.

Take `Cc1ncc(Cl)cc1NCc1ccc(C(=O)N[C@@H](CC2CCCC2)C(=O)NC2CC2)s1`: the “PARP1 L713F-nLuc/akaLuc ratio” value is 0.585.

For `CCN(c1cc(-c2ccc(CN3CCOCC3)cc2)cc(C(=O)NCc2c(C)cc(C)[nH]c2=O)c1C)C1CCOCC1` [Tazemetostat], the “PARP1 L713F-nLuc/akaLuc ratio” value is 0.962.

With `CN(C)c1nc2c(Br)c(Br)c(Br)c(Br)c2n1CC(=O)O`, the “PARP1 L713F-nLuc/akaLuc ratio” value is 1.02.

As to `Cc1cc(Nc2ccc(NC(=O)c3ccc(Nc4ccnc5ccccc45)cc3)cc2)nc(N)n1`, the “PARP1 L713F-nLuc/akaLuc ratio” value was 1.38.

Take `OC(COc1ccc(C(F)(F)F)cc1)CN(Cc1ccccc1)Cc1ccccc1` (stereo not drawn): the “PARP1 L713F-nLuc/akaLuc ratio” value was 1.03.

Consider `N[C@H]1CC[C@H](N[C@@H]2C[C@H]2c2ccccc2)CC1` [Iadademstat (dihydrochloride)], for which the “PARP1 L713F-nLuc/akaLuc ratio” value is 1.06.

`O=[N+]([O-])c1c(Nc2cc(F)cc(Cl)c2)ccc2nonc12`: the “PARP1 L713F-nLuc/akaLuc ratio” value was 1.45.

As for `CN1CCc2c(c3ccccc3n2Cc2ccc(C(=O)NO)cc2)C1` [Tubastatin A (Hydrochloride)], the “PARP1 L713F-nLuc/akaLuc ratio” value was 2.07.

With `CC(C)c1c(-c2cnn(C(C)(C)C)c2)nc2c(C#N)c[nH]n2c1=O`, the “PARP1 L713F-nLuc/akaLuc ratio” value is 1.58.

Turning to `Cc1ncc(F)c(Nc2n[nH]c3c2CN(C(=O)N2C[C@@H](C)N(CC4CCOCC4)C[C@@H]2C)C3(C)C)n1`, the “PARP1 L713F-nLuc/akaLuc ratio” value is 1.25.

In the case of `CCCOc1ccn2c(C(C)=O)cc(-c3cccc(OC)c3)c2c1`, the “PARP1 L713F-nLuc/akaLuc ratio” value was 1.56.

For the molecule `Cn1c(=O)c2c(ncn2CC(=O)O)n(C)c1=O` [Acefylline], the “PARP1 L713F-nLuc/akaLuc ratio” value is 0.921.

Turning to `C=CC(=O)Nc1cccc(-c2c[nH]cc2CN(C)CCN)c1`, the “PARP1 L713F-nLuc/akaLuc ratio” value is 1.61.

Take `O=C(COc1cccc2c(=O)[nH]ccc12)c1ccccc1`: the “PARP1 L713F-nLuc/akaLuc ratio” value is 1.08.

With `O=c1ccoc2cc(O)cc(O)c12` [5,7-Dihydroxychromone], the “PARP1 L713F-nLuc/akaLuc ratio” value was 1.02.

Turning to `CN1CCC(COc2cnc(-c3cccc(Cn4nc(-c5cccc(C#N)c5)ccc4=O)c3)nc2)CC1`, the “PARP1 L713F-nLuc/akaLuc ratio” value was 0.968.

With `CNC(=O)N1N=C(c2ccc(N3CCN(C)CC3)cc2)c2cc(OC)c(OC)cc2C[C@H]1C`, the “PARP1 L713F-nLuc/akaLuc ratio” value was 1.27.

Regarding `COc1c(CN)cc(CN)cc1OCCCN1Cc2ccccc2C1` [MS31 (trihydrochloride)], the “PARP1 L713F-nLuc/akaLuc ratio” value is 0.851.

Consider `CC(C)c1cccc(=O)c(O)c1` [Hinokitiol], for which the “PARP1 L713F-nLuc/akaLuc ratio” value is 0.993.

Take `C=CC(=O)N1CCC(Oc2cc3c(Nc4ccc(Cl)c(Cl)c4F)ncnc3cc2OC)CC1` [Poziotinib (HM781-36B)]: the “PARP1 L713F-nLuc/akaLuc ratio” value was 1.28.

On to `CCN(c1cc(-c2ccc(CN3CCOCC3)cc2)cc(C(=O)NCc2c(C)cc(C)[nH]c2=O)c1C)C1CCOCC1` [Tazemetostat (hydrobromide)], for which the “PARP1 L713F-nLuc/akaLuc ratio” value is 0.726.

`CCN(C(=O)c1ccccc1OC)c1cc2c(cc1N1CCNC[C@H]1C)n(C)c(=O)n2C`: the “PARP1 L713F-nLuc/akaLuc ratio” value was 0.597.

As to `CCCCNc1ncc(C(=O)NCc2ccc(-n3ccnc3)cc2)c(NC2CCC(O)CC2)n1` (stereo not drawn), the “PARP1 L713F-nLuc/akaLuc ratio” value was 0.954.

Consider `O=c1cc(N2CCOCC2)oc2c(-c3ccc4c(c3)OCCO4)csc12`, for which the “PARP1 L713F-nLuc/akaLuc ratio” value is 0.39.

As for `CC1(C)c2cccc(C(=O)NO)c2CN1c1cnc(C(F)(F)F)cn1`, the “PARP1 L713F-nLuc/akaLuc ratio” value was 0.913.

On to `C[C@@H]1CCN(C(=O)CC#N)C[C@@H]1N(C)c1ncnc2[nH]ccc12`, for which the “PARP1 L713F-nLuc/akaLuc ratio” value was 0.783.

In the case of `COc1cc2ncnc(Nc3cccc(Cl)c3F)c2cc1OC(=O)N1CCN(C)C[C@H]1C`, the “PARP1 L713F-nLuc/akaLuc ratio” value is 1.31.

Turning to `FC(F)c1nc2ccccc2n1-c1nc(N2CCOCC2)nc(N2CCOCC2)n1`, the “PARP1 L713F-nLuc/akaLuc ratio” value is 0.962.
